Mcl1 Bid PPI: Mcl-1/Bid binding inhibitors, primary screen, biochemical, TR-FRET, 1536-well. inhibition, % at 21.7 µM. Induced myeloid leukemia cell differentiation protein Mcl-1 (Homo sapiens), Q07820. TR-FRET Mcl-1/Bid-Dy647 peptide binding. AID 1021, 2008. hit rate 0.97% among 220,000;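 active = compounds that cut the binding signal by more than half at the single screening dose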;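 also: His-tagged Mcl-1 with europium anti-His antibody binding Bid BH3 peptide; 0% = Mcl-1 plus peptide wells and 100% = peptide-only wells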
Target sequence (Q07820 whole entry, looked up): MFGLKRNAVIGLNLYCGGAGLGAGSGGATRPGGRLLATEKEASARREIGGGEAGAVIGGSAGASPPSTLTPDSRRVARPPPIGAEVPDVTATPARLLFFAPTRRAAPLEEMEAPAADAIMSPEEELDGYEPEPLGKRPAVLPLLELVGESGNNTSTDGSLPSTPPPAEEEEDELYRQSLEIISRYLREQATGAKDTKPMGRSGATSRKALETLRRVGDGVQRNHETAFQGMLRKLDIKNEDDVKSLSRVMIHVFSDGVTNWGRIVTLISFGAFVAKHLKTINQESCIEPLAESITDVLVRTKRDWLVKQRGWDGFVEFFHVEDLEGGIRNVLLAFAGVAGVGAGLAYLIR
14-3-3 Bad PPI: inhibitors of 14-3-3 zeta/Bad binding, primary screen, biochemical, TR-FRET, bovine 14-3-3 zeta; 14-3-3 protein zeta/delta (Bos taurus), P63103; TR-FRET 14-3-3zeta/Dy647-pBad peptide displacement, 1 h; inhibition, % at 21.7 µM; hit rate 0.71% among 220,000; AID 781, 2007;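 active = inhibition above about 70%, limit read from the data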;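 also: 0% = full 14-3-3 plus peptide FRET controls and 100% = background without 14-3-3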
Target sequence (P63103 whole entry, looked up): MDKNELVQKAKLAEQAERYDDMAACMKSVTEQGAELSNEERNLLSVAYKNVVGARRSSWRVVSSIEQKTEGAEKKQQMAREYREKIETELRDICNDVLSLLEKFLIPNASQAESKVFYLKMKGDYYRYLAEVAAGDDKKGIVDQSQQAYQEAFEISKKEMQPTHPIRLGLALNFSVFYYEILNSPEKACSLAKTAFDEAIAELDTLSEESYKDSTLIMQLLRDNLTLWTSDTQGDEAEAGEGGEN
Arbovirus anti: antivirals against arbovirus infection, primary screen, cell-based, full library, 10K replicate subset. arbovirus infection cell-based antiviral screen. hit rate 0.37% among 200,000. AID 1251, 2008. inhibition, % at 10 µM; in the data active = inhibition above about 30%
Bim-Mcl-1: inhibitors of Bim peptide binding to Mcl-1, primary screen, biochemical, bead-based flow cytometry, multiplex. Bim peptide-Mcl-1 binding. Induced myeloid leukemia cell differentiation protein Mcl-1 (Homo sapiens), Q07820. hit rate 0.1% among 190,000. inhibition, % at 10 µM; in the data active = inhibition above about 40%;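 also: 0% = no compound tracer wells and 100% = peptide blocker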
Mcl1 Noxa PPI: Mcl-1/Noxa binding inhibitors, primary screen, biochemical, TR-FRET, 1536-well. Induced myeloid leukemia cell differentiation protein Mcl-1 (Homo sapiens), Q07820. TR-FRET Mcl-1/Noxa peptide binding, 2 h. inhibition, % at 21.7 µM. hit rate 1.5% among 220,000. AID 1022, 2008;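 active = compounds that cut the protein-peptide binding signal by more than 50% relative to plate controls in a single-dose test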;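 also: His-tagged Mcl-1 with rhodamine Noxa BH3 peptide and terbium anti-His antibody; 0% = Mcl-1 plus Noxa peptide wells and 100% = peptide-only wells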
* hit, by the source's call; · = not tested or not shown; [ ] = another dose, or the depositor's remark. A selection: hits, their analogues and other compounds. The true share with any hit is near 3%.

SMILES	Mcl1 Bid PPI	14-3-3 Bad PPI	Arbovirus anti	Bim-Mcl-1	Mcl1 Noxa PPI
COc1cc([N+](=O)[O-])ccc1NC(=O)CC1SC(=Nc2ccc(F)cc2)N(CCC2=CCCCC2)C1=O (centres undefined)	-23	-13	48*	4	-13
CC1=NN(C(N)=S)C(=O)C1N=Nc1cccc(C)c1 (centres undefined)	-54	-1	·	·	3
O=C(Nc1ccccc1Cl)C1CC(=O)n2c(nc3ccccc32)N1 (centres undefined)	-16	-4	-13	-4	-11
CSCc1ccc(C(=O)NCc2ccc(F)cc2)cc1	-50	-17	4	-1	7
CC(C)Oc1cccc(C(=O)NC(=S)Nc2ccccc2)c1	-22	2	36*	-10	6
COc1ccc(C(=O)COc2ccc(F)cc2)c(O)c1C	-19	-15	0	-1	3
Fc1c(CSC(=S)N2CCOCC2)cccc1CSC(=S)N1CCOCC1	-22	3	·	·	0
COC/C=C/C1=CC2=CC(=O)C(C)(OC(=O)c3cnc4ccccc4n3)C(=O)C2=CN1CCCCO (centres undefined)	-34	-7	·	·	28
COc1ccc(C(=O)NCC(=O)NCC(c2ccco2)N(C)C)cc1OC (centres undefined)	-21	1	5	-7	23
O=C(/C=C/c1ccccc1)c1ccc(NC2=NCCCS2)cc1	12	-6	-34	-2	84*
COc1ccc(-c2cc(=O)oc3cc(OCC(C)=O)ccc23)cc1	-19	-25	-6	-1	-1
COc1ccc2[nH]c3c(C)c4ccncc4c(C)c3c2c1	-10	50	·	·	86*
CC(C)NC(=O)c1cc(=O)n(C)c(=O)n1C	-12	88*	6	-1	-18
C=CCN=C1SC(C)(C)C(=O)N1S(=O)(=O)c1ccc(C)cc1	-22	95*	-3	1	7
CN(C)S(=O)(=O)c1cc(C(=O)NCC2CCCO2)c(Cl)cc1Cl (centres undefined)	-4	1	-1	-3	15
O=C1/C(=C/c2cccs2)Sc2ccccc21	10	-9	-6	75*	38
O=C(NCCN1C(=O)S/C(=C\c2ccc(Cl)c(Cl)c2)C1=O)c1cnccn1	-23	-13	1	2	58*
Cc1nn(C)c(C)c1CN(Cc1nc(CCC(C)C)no1)C(C)C	-44	-7	7	-1	-8
CCn1c(C)nc2cc(C(=O)N/N=C/c3cccc(OC)c3O)ccc21	-38	-15	-16	2	65*
O=C(O)/C(=C\c1ccc(Cl)c([N+](=O)[O-])c1)c1ccc(S(=O)(=O)N2CCCCC2)s1	-6	-2	28	-1	56*
Cc1onc(-c2c(F)cccc2Cl)c1C(=O)N1CCN(c2ncc(Br)cn2)CC1	4	1	·	·	-14
COCCN1Cc2cccc(C(=O)Nc3cccc(C)c3C)c2C1=O	91*	-1	-7	-3	90*
CCCNC(=O)CSc1nnc(-c2ccccc2Br)n1-c1cccc(C(F)(F)F)c1	-21	13	-2	-3	22
CN(C)c1ccc(NC(=O)c2cccc(N3C(=O)CCC3=O)c2)cc1	-55	-23	4	0	64*
Cc1ccc(-n2nc3ccc(NC(=O)c4ccco4)cc3n2)cc1	66*	44	-10	0	1
SMILES	Mcl1 Bid PPI	14-3-3 Bad PPI	Arbovirus anti	Bim-Mcl-1	Mcl1 Noxa PPI
O=C(COC(=O)c1cncc(Br)c1)NCc1ccco1	-30	0	-3	-1	56*
O=C(Cn1[nH]c(=O)c2ccccc2c1=O)OCC(=O)N1CCCc2ccccc21	-11	27	12	1	9
Cc1nn(Cc2ccccc2)c(C)c1NC(=O)CSc1nc(-c2ccccc2)nc2c1cnn2-c1ccccc1	80*	30	-1	0	28
CN(C)c1ccc(NC2=C(Cl)C(=O)c3ccccc3C2=O)cc1	-45	-15	-32	4	100*
Cc1cc(C)c(-c2c(O)c3cnn(-c4ccccc4)c3[nH]c2=O)c(C)c1	-42	0	16	-4	-3
O=C1NCCN1C(=O)N(c1ccccc1)c1ccccc1	-25	-3	12	56*	-14
Cc1cc(NC(=O)/C=C/c2ccco2)ccc1NC(=O)c1ccccc1	-52	-12	-15	0	18
CC(C)(C)C(=O)OC/C(N)=N/OC(=O)c1ccc(Cl)cc1	-22	91*	·	·	-17
CCOc1ccc(/C(O)=C2/C(=O)C(=O)N(CC3CCCO3)C2c2cccs2)cc1 (centres undefined)	11	3	4	-2	17
O=C(O)Cn1cc(/C=c2/sc3nc4ccccc4n3c2=O)c2ccccc21	-29	-14	6	0	64*
Oc1ccc(F)cc1-c1cc(-c2ccc3c(c2)OCCO3)n[nH]1	-1	-2	32*	-1	32
S=C(NCc1ccco1)Nc1cc(-c2ccccc2)[nH]n1	-72	-8	4	3	13
CC(=O)Nc1ccc(C2=NNC(=Nc3cccc(S(=O)(=O)N(C)C)c3)SC2)cc1	-18	0	-17	0	96*
CCC(=O)N1c2ccccc2NC2=C(C(=O)CC(C)(C)C2)C1c1cccnc1 (centres undefined)	-16	-10	2	2	14
CCc1nc(N[C@H](C(=O)O)C(C)C)c2oc3ccccc3c2n1	-8	5	·	·	-6
COC(=O)c1cc(NC(=S)NCc2ccc(Cl)cc2)cc(C(=O)OC)c1	97*	-2	32*	-4	15
COc1ccc(/C=C/c2cc(C(F)(F)F)on2)cc1	-26	4	·	·	-25
CN(C)C(=O)c1nc2ccccc2s1	-19	1	5	-2	14
CS(=O)(=O)c1ccc2nc(NC(=O)c3ccc(NS(=O)(=O)c4ccc(F)c(F)c4)cc3)sc2c1	64*	72*	·	·	6
CN(CCOc1ccccc1)CC(=O)Nc1cccc(Br)c1	31	74*	-7	-7	29
COc1ccc(C2CC(c3ccccc3)Nc3nc(N)nn32)cc1 (centres undefined)	71*	-14	-4	0	-1
COc1cc(/C=C2/C(=O)c3cccc([N+](=O)[O-])c3C2=O)c(Br)cc1O	-28	-8	-33	6	88*
C/C(=N\NC(=O)COc1ccc(C(C)(C)C)cc1)c1ccc2c(c1)OCCO2	-4	4	8	65*	5
O=c1[nH]c(=O)n(CCc2ccc(F)cc2)c(O)c1C=NCc1ccc2c(c1)OCO2	53*	56	-8	-7	-21

Assay outcomes: PubChem, several laboratories
